Compound activity deposited in PubChem BioAssay by several laboratories.
Bead autofluor = flagged as autofluorescent in microsphere protease counterscreen; compound autofluorescence counterscreen, microsphere flow cytometry; hits give high values; fluorescence intensity (no concentration beside the values); 360,000 tested, 3.1% active; AID 624483; in the data active = fluorescence intensity above about 16000; inconclusive = no clear call, values can overlap the other calls
GDH-TPI counter = GDH-TPI coupling enzyme inhibitors, primary screen, artefact control for M. tuberculosis FBA inhibitor project, biochemical, absorbance, full deck; GDH-TPI coupled enzyme counterscreen, NADH absorbance; inhibition, % at 4.8 µM; 360,000 tested, 1.2% active; AID 588335, 2011; in the data active = inhibition above about 30%;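 also: 0% = DMSO wells and 100% = wells lacking the enzyme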
BoNT A protease = BoNT/A light chain protease inhibitors, primary screen, biochemical, flow cytometry, MLPCN library; Botulinum neurotoxin type A light chain protease (Clostridium botulinum A str. ATCC 3502); multiplex microsphere protease substrate cleavage; inhibition, % at 10 µM; 360,000 tested, 0.17% active; AID 588499, 2011; also: plate controls were buffer without enzyme for full effect and enzyme alone for no effect
Mtb FBA inh = Mtb FBA enzyme inhibitors, primary screen, biochemical, fluorescence, strain H37Rv | AID 588726, 2011 | purified M. tuberculosis FBA, fluorescence read-out | inhibition, % at 1 µM | 360,000 tested, 2.3% active; in the data active = inhibition above about 27%;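 also: 0% = vehicle and 100% = reference inhibitor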
Target sequence (P9WQA3 whole entry, looked up): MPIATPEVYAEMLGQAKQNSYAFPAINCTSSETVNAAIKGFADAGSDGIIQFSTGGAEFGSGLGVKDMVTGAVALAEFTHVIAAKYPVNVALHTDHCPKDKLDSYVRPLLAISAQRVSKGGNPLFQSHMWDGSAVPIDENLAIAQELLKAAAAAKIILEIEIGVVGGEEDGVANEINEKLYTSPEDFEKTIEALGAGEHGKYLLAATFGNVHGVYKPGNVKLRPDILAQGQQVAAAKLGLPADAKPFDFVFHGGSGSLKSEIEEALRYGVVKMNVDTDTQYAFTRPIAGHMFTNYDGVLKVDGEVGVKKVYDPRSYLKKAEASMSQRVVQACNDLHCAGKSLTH
Anthrax LF prot = Bacillus anthracis LF protease inhibitors, primary screen, biochemical, multiplex microsphere, MLPCN library; AID 588501, 2011; 360,000 tested, 0.12% active; multiplex microsphere protease cleavage assay; inhibition, % at 10 µM; Lethal factor (Bacillus anthracis), P15917; also: plate controls were buffer without enzyme for full effect and enzyme alone for no effect
BoNT F protease = BoNT/F light chain protease inhibitors, primary screen, biochemical, flow cytometry, MLPCN library; inhibition, % at 10 µM; Multiplex microsphere protease cleavage assay; Botulinum neurotoxin type F light chain protease (Clostridium botulinum); AID 588497, 2011; 360,000 tested, 0.22% active; in the data active = inhibition above about 35%, passing the limit was not always enough; inconclusive = no clear call, values can overlap the other calls; also: plate controls were buffer without enzyme for full effect and enzyme alone for no effect
The depositor's hits bear a star; ? = inconclusive; . = no result shown. Only some compounds are listed: those with a hit (about 6.6% of all), similar ones and a draw of the others. Rule as the data show it, unless noted: active = inhibition above about 30%; inconclusive = no clear call, values can overlap the other calls; inactive = below that.

SMILES | Bead autofluor | GDH-TPI counter | BoNT A protease | Mtb FBA inh | Anthrax LF prot | BoNT F protease
N#CC1=C(N)N(c2ccccc2)C2=C(C(=O)CCC2)C1c1ccsc1 (stereo unspecified) | 16252* | 10 | 0 | 3 | 1 | -3
Cc1cc(OCC(=O)OCC(=O)N2CCc3ccccc3C2)ccc1Cl | ? | 2 | -10 | 3 | -2 | -6
CCN(/N=C/c1cccs1)c1cc(=O)n(C)c(=O)[nH]1 | 4910 | 43* | -1 | 5 | 0 | 15
COc1ccc2cc3cc(C(=O)Nc4ccc5c(c4)OCO5)oc3nc2c1 | 4824 | 9 | -1 | -2 | 0 | -18
COc1ccc(C2NC(=O)NC(O)(C(F)(F)F)C2C(=O)c2ccc(F)cc2)cc1 (stereo unspecified) | 4055 | -7 | 1 | -3 | 0 | -13
COCCn1c(=S)[nH]c2cc(C(=O)N3CCC(C(N)=O)(N4CCCCC4)CC3)ccc2c1=O | 22116* | 5 | 3 | -1 | -7 | 3
Cc1nn(C(=O)c2cccnc2)c(C)c1C | 20525* | -13 | 0 | 1 | -2 | 0
S=c1nc(Cc2ccc(Cl)cc2)[nH]c2ccccc12 | 3395 | 12 | 0 | -1 | 5 | 4
CCOc1ccc2nc(N3CCCC(C(=O)NCCCN4CC(C)CC(C)C4)C3)sc2c1 (stereo unspecified) | 5854 | 0 | 0 | -3 | 2 | -4
O=C(NNC(=O)C1CCCCC1)c1ccc(Br)cc1 | 2725 | 8 | 0 | 2 | 0 | -3
COc1ccc([C@@H]2C[C@H]3[C@@H](CN2S(=O)(=O)c2ccccc2)C(=O)C[C@@H](c2ccccc2)N3S(=O)(=O)c2ccc(C)cc2)cc1 | 3690 | 12 | 0 | -2 | -15 | -2
O=C(CN1CCSCC1)N/N=C/c1ccccc1F | 23296* | 2 | 0 | -3 | 0 | -2
Cc1cc(OCc2nc(-c3ccncc3)no2)cc(C)c1Cl | 2013 | 4 | 0 | -2 | -3 | -5
COc1ccc(-c2ncccc2OC(=O)C23CC4CC(CC(C4)C2)C3)cc1OC | 7250 | 12 | 2 | 23 | -6 | 4
COc1ccc(S(=O)(=O)n2cnc3ccccc32)cc1 | 3383 | -5 | -1 | 1 | 13 | -13
O=C(NC1CCCC1)C1c2ccccc2OCC(=O)N1CCCN1CCOCC1 (stereo unspecified) | 4419 | . | -2 | . | 5 | -7
Cc1cc(C)cc(-n2cc[nH]c2=S)c1 | 2445 | 0 | 0 | 0 | -1 | -4
O=C(O)[C@H]1CCCC[C@H]1C(=O)NCCNC(=O)[C@@H]1CCCC[C@@H]1C(=O)O | 23932* | 6 | ? | -1 | -2 | -5
COc1nc(N)c(S(=O)(=O)c2ccccc2C)cc1C#N | 19846* | 6 | 9 | 1 | -6 | 10
O=C1C(=O)N(CCN2CCOCC2)C(c2ccccc2F)/C1=C(\O)c1ccc(S(=O)(=O)N2CCOCC2)cc1 (stereo unspecified) | 4261 | 14 | 1 | 2 | 0 | 1
COc1cc2cc(C(c3nnnn3C3CCCCC3)N(C)C3CCCCC3)c(=O)[nH]c2cc1OC (stereo unspecified) | 22356* | 30 | 3 | 24 | 2 | 4
CCN1CCc2ccccc2C1 | 5888 | 5 | -1 | -1 | -9 | -14
Nc1nnnn1/N=C/c1ccccc1OCc1ccc(Cl)cc1Cl | 22215* | 6 | 3 | -1 | 0 | 2
Cc1cc(C)n2nc(SCc3ccccc3C(=O)O)nc2n1 | 4216 | -18 | -3 | -5 | 3 | -21
O=C(N/N=C/c1cccn1-c1cccc(C(=O)O)c1)Nc1ccccc1 | 2264 | 0 | 0 | -1 | 0 | -4
COCCn1c(SCC(=O)NC2CCCCC2)nnc1-c1ccco1 | 6383 | -3 | -2 | 2 | 2 | 2
CCOC(=O)C(C)Sc1ncc(OC)c(Sc2ccc(Cl)cc2)n1 (stereo unspecified) | 24632* | 10 | -6 | -1 | -2 | -10
